SARS PLP yeast – qHTS of Yeast-based Assay for SARS-CoV PLP; S. cerevisiae expressing SARS-CoV PLpro, growth rescue; Potency, µM (doses to about 32.9 µM), actives largely listed as activators; 0.19% of 330,000 active; AID 485353, 2010; calls by dose curve; note: nearly all actives have a fitted effect of over 55% in size
FMDV inh – High Throughput Screening for Foot and Mouth Disease Virus Antivirals | FMDV antiviral cell-based qHTS | Potency, µM (highest dose often 57.9 µM), usual class: inhibitors | 1.2% of 410,000 active | AID 1159524, 2015; calls by dose curve; tested in HEK293T cells; note: read-out not given here; nearly all actives have a fitted effect of over 45% in size
MARV entry inh – qHTS for inhibitors of binding or entry into cells for Marburg Virus; Marburg virus pseudotyped entry inhibition, cell reporter; Potency, µM (doses to about 37.8 µM), most hits filed as inhibitors; 1.8% of 300,000 active; calls by dose curve; tested in HEK293 cells
LASV entry inh – qHTS for Inhibitors of binding or entry into cells for Lassa Virus; 1.2% of 300,000 active; Potency, µM (series often up to 37.9 µM), most hits filed as inhibitors; Lassa virus pseudotype entry inhibition, cell reporter; calls by dose curve; tested in HEK293 cells; note: nearly all actives have a fitted effect of over 50% in size
HCMV antiviral – qHTS Assay for inhibitors of the human cytomegalovirus (HCMV); HFF cells, HCMV-luciferase reporter, 72 h; active compounds read low; activity change, negative = inhibition, % at 57.5 µM; 4.5% of 410,000 active; in the data active = activity change below about -60%; inconclusive = no clear call, values can overlap the other calls; inactive = above about -39%
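After 16 h attachment at 37C, HFF cells received test compound and HCMV-luciferase (1 PFU/cell); reporter luminescence read 72 h later, data normalized against buffer-only and known inhibitor Salinomycin.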
HCV inh – qHTS Assay for Inhibitors of Hepatitis C Virus (HCV); AID 651820, 2012; 3.4% of 340,000 active; Potency, µM (series often up to 41.8 µM), hits mostly inhibitors; Huh7.5.1 HCVcc-Cre infection, luciferase reporter, 44 h; active = well fitted inhibition curve with a large enough effect; inconclusive = small, poorly fitted or top-dose-only effect, or another doubt; inactive = no such curve, though single readings can be large or run the other way
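Luciferase read-out (15 sec integration) after a 15 min room-temperature substrate step quantifies HCVcc-Cre infection. Cells, 1,000 per well, had compound added 4 h post-plating, then virus at ~0.5 moi, and were cultured 44 h.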
Hits are given with their value; [ ] = another dose, or the depositor's remark. Most compounds without a hit are left out; they make up all but 8% or so of the library.

How did CCOC(=O)c1cc(-c2ccc(OC)cc2)n(CCC(=O)Nc2cccc(C(C)=O)c2)c1C do in these assays?
FMDV inh: inactive; LASV entry inh: inactive; HCMV antiviral: inactive

What do the screens show for `COc1ccc(C)cc1NC(=O)c1sc2ncnc(N3CCN(c4ccccn4)CC3)c2c1C`?
SARS PLP yeast: inactive; FMDV inh: inactive; MARV entry inh: inactive; HCMV antiviral: inactive; HCV inh: 1.4µM

Results for C[C@H]1[C@@H](NC(=O)Nc2cc(Cl)cc(Cl)c2)CC[C@@]23CCCN2C(=O)CCC[C@@H]13 ?
HCMV antiviral: inactive

How did CC(C)(C)c1ccccc1NC(=S)NCc1ccccc1 do in these assays?
SARS PLP yeast: inactive; FMDV inh: inactive; MARV entry inh: inconclusive; LASV entry inh: inactive; HCMV antiviral: -72; HCV inh: inactive

What do the screens show for `CCCSc1ncc(Cl)c(C(=O)Nc2ccc(S(=O)(=O)N3CC(C)OC(C)C3)cc2)n1` (stereo not drawn)?
SARS PLP yeast: inactive; FMDV inh: inactive; MARV entry inh: inconclusive; LASV entry inh: inactive; HCMV antiviral: -67.5; HCV inh: 10µM

What do the screens show for `CCCn1ncc(CN2CCC(C(=O)Nc3cccc(-c4cccc(F)c4)c3)CC2)c1C`?
SARS PLP yeast: inactive; FMDV inh: inactive; MARV entry inh: 2.51µM; LASV entry inh: inconclusive; HCMV antiviral: -65.3; HCV inh: inconclusive

What do the screens show for `COc1ccc(CC(=O)Nc2ccncc2Cl)cc1`?
SARS PLP yeast: inactive; FMDV inh: inconclusive; HCMV antiviral: -92; HCV inh: 6.3µM

How did CCc1ccc(S(=O)(=O)c2cn(CC(=O)Nc3ccc(C)cc3)c3ccccc3c2=O)cc1 do in these assays?
FMDV inh: inactive; MARV entry inh: inconclusive; LASV entry inh: inactive; HCMV antiviral: inactive

How did CCn1c(=NC(=O)c2ccc(N3C(=O)CCC3=O)cc2)sc2c(OC)ccc(OC)c21 do in these assays?
SARS PLP yeast: inactive; FMDV inh: inconclusive; MARV entry inh: inactive; HCMV antiviral: inactive; HCV inh: 14µM

What do the screens show for `CCC(C)Oc1cccc(C(=O)Nc2ccccc2N2CCOCC2)c1` (stereo not drawn)?
SARS PLP yeast: inactive; FMDV inh: inactive; MARV entry inh: inactive; LASV entry inh: inconclusive; HCMV antiviral: inactive; HCV inh: 7.08µM

How did Cc1ccccc1Cc1c(C)nc2c(C(=O)N3CCN(Cc4ccc5c(c4)OCO5)CC3)cnn2c1C do in these assays?
FMDV inh: inconclusive; MARV entry inh: inactive; LASV entry inh: inactive; HCMV antiviral: inconclusive; HCV inh: 14µM

How did O=C1[C@H]2[C@@H]3[C@@H](O)[C@H](O)CC(=NOCc4ccccc4)[C@@H]3CC[C@H]2C(=O)N1C1CCCCC1 do in these assays?
MARV entry inh: inactive; LASV entry inh: inactive

How did COc1ccc(NC(=O)/C=C\C(=O)N(c2ccc(C(C)C)cc2)C(C(=O)NCc2ccco2)c2ccc(F)cc2)cc1 (stereo not drawn) do in these assays?
FMDV inh: inactive; LASV entry inh: inconclusive; HCMV antiviral: inconclusive

Results for COC(=O)NC(c1ccccc1)C1(C(=O)OC)C(=O)Cc2ccccc21 (stereo not drawn) ?
MARV entry inh: inactive

What do the screens show for `COc1ccc(C=C(C(C)=O)C(=O)c2ccccc2)cc1`?
FMDV inh: inconclusive; HCMV antiviral: inactive

How did Oc1c(C(c2ccccc2F)N2CCN(Cc3ccccc3)CC2)sc2nc(-c3ccco3)nn12 (stereo not drawn) do in these assays?
FMDV inh: inactive; LASV entry inh: inactive; HCMV antiviral: inactive

How did Cc1ccc(NC(=O)Cn2c(=O)cnc3ccccc32)cc1S(=O)(=O)N1CCCCC1 do in these assays?
SARS PLP yeast: inactive; FMDV inh: inconclusive; HCMV antiviral: inconclusive; HCV inh: 11.2µM

What do the screens show for `C=CCOC(=O)C(C(=O)CC)[C@@H](NC(=O)OC)c1ccc(F)cc1` (stereo partly drawn)?
MARV entry inh: inactive

What do the screens show for `CC(C)c1ccc(NC(=O)Nc2nc(C(N)COCc3ccccc3)cs2)cc1` (stereo not drawn)?
FMDV inh: inactive; HCMV antiviral: -95
